Screening results: PubChem, NMMLSC
A selection: hits, their analogues and other compounds. The true share with any hit is near 1.2%.
Avidin bead fluor: avidin bead compound fluorescence profile | Avidin beads, compound fluorescence 488/530 nm, flow cytometry; stronger effect = higher value | fluorescence (KMESF) at 10 µM | 220,000 tested, 0.38% active; in the data active = fluorescence above about 47
RGS4-Gao reg: modulates binding of RGS4 to human Galphao; P09471; Multiplexed bead flow cytometry; actives lie on both sides; binding response (% of control), % at 10 µM; 220,000 tested, 0.33% active; in the data active = binding response below about 49% or above about 150%; inactive = in between;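 also: fluorescent Galphao activated with aluminum fluoride binding bead-coupled RGS4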
Target sequence (P09471 whole entry, looked up): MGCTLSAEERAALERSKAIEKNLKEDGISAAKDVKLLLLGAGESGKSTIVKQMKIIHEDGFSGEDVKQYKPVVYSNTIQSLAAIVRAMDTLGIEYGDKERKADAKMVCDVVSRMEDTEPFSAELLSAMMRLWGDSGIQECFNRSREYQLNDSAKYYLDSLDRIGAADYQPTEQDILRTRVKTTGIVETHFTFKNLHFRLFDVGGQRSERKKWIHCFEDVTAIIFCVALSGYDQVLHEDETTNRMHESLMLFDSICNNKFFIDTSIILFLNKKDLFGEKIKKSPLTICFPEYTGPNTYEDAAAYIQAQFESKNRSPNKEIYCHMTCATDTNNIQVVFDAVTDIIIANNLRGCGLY
RGS8-Gao: regulators of human RGS8-Galphao interaction | P09471 | multiplexed bead flow cytometry, RGS8-Galphao binding; actives lie on both sides | response (percent of control binding), % at 10 µM | 220,000 tested, 0.34% active | AID 1423; in the data active = response below about 60% or above about 140%; inactive = in between;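 also: Galphao activated as the GDP aluminium fluoride complex binding bead-coupled RGS8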
RGS16-Gao HTS: modulates binding between human RGS16 and Galphao; bead-based flow cytometry RGS16-Galphao binding, fluorescence; actives lie on both sides; binding response (% of control), % at 10 µM; O15492+P09471; 220,000 tested, 0.38% active;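 also: Galphao activated by GDP with aluminum fluoride before binding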
RGS7-Gao reg: modulates binding of RGS7 to human Galphao; P09471; Multiplexed bead flow cytometry; actives lie on both sides; binding response (% of control), % at 10 µM; 220,000 tested, 0.35% active; AID 1439; in the data active = binding response below about 49% or above about 150%; inconclusive = no clear call, values can overlap the other calls; inactive = in between;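 also: fluorescent Galphao held in activated GDP-AlF4 state binding bead-coupled RGS7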
GSH fluor: GSH bead compound fluorescence profile. GSH beads flow cytometry, compound fluorescence 488/530 nm; stronger effect = higher value. fluorescence (KMESF) at 10 µM. 190,000 tested, 0.25% active; in the data active = fluorescence above about 89;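 also: glutathione beads carrying GST-tagged Bcl family fusion proteins plus one bare bead set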
RGS4-Gao HTS: modulates binding between human RGS4 and Galphao | shares compounds with RGS16-Gao HTS | multiplexed bead flow cytometry, RGS–Galpha-o binding | RGS4–Galpha-o binding response, % at 10 µM | 1,600 tested, 99% active;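 also: fluorescently labeled Galpha-o bound to GDP with aluminium fluoride binding biotinylated RGS beads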
Target sequence (P09471 whole entry, looked up): as above
Target sequence (P49798 whole entry, looked up): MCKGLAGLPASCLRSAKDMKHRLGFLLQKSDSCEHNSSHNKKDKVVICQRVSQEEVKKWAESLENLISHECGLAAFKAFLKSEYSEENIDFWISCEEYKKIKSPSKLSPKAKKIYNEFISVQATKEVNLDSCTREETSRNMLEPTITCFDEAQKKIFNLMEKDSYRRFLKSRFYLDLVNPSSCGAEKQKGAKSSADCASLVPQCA
Biotin-avidin: biotin-avidin bead binding disruption counter-screen; streptavidin beads, fluorescein-biotin binding, flow cytometry; shares compounds with RGS16-Gao HTS; AID 1783; inhibition, % at 10 µM; 1,700 tested, under 10 active;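 active = inhibition above 50%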;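 also: median green fluorescence of gated singlet beads compared with DMSO control wells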
RGS8-Gao confirm: confirmation of regulators of human RGS8-Galphao interaction; shares compounds with RGS16-Gao HTS; bead-based flow cytometry RGS8-Galphao binding, fluorescence; actives lie on both sides; binding response (% of control), % at 10 µM; 1,700 tested, 3% active; AID 1836; in the data active = binding response below about 72% or above about 130%; inactive = in between;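 also: Galphao activated as GDP AlF4 complex before binding bead RGS8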
RGS7-Gao single: RGS7-Galphao interaction regulation, single point confirmation; shares compounds with RGS16-Gao HTS; bead-based flow cytometry RGS7-Galphao binding; actives lie on both sides; response (percent of control binding), % at 10 µM; 1,700 tested, 7.8% active; AID 1837; in the data active = response below about 75% or above about 130%; inactive = in between;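 also: fluorescent Galphao activated with GDP and aluminum fluoride binding bead-coupled RGS7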
RGS16-Gao single: RGS16-Galphao interaction regulation, single point confirmation | shares compounds with RGS16-Gao HTS | bead-based flow cytometry, RGS16-Galphao binding; actives lie on both sides | response (% of control binding), % at 10 µM | 1,700 tested, 4% active; in the data active = response below about 74% or above about 130%; inactive = in between;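 also: Galphao activated as the GDP aluminium fluoride complex binding bead-coupled RGS16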
RGS4-Gao confirm: confirmation of regulators of human RGS4-Galphao interaction | shares compounds with RGS16-Gao HTS | RGS4-Galphao binding, multiplexed bead flow cytometry; actives lie on both sides | binding response (% of control), % at 10 µM | 1,700 tested, 4% active; in the data active = binding response below about 74% or above about 130%; inactive = in between
RGS19-Gao conf: RGS19-Galphao interaction regulation, single point confirmation | response (percent of control binding), % at 10 µM | shares compounds with RGS16-Gao HTS | 1,700 tested, 5% active | bead-based flow cytometry RGS19-Galphao binding; actives lie on both sides; in the data active = response below about 50% or above about 160%; inactive = in between
A number is an active result; [ ] = dose if it differs, or a comment. Unless noted, no rule for the calls is given here.

For N#C/C(=C/c1ccc(N2CCCCC2)o1)C(=O)Nc1ccc2ccccc2c1 the results were Avidin bead fluor 111, RGS4-Gao reg 177[activator], RGS8-Gao inactive, RGS16-Gao HTS inactive, RGS7-Gao reg 192[activator], GSH fluor inactive, Biotin-avidin inactive, RGS8-Gao confirm inactive, RGS7-Gao single 175[activator], RGS16-Gao single 138[activator], RGS4-Gao confirm 148[activator] and RGS19-Gao conf 220[activator].
`CN1CCN(/N=C/c2ccc(OCc3ccccc3)cc2)CC1` gave Avidin bead fluor inactive, RGS4-Gao reg inactive, RGS8-Gao inactive, RGS16-Gao HTS inactive and RGS7-Gao reg inconclusive.
O=C(Cc1n[nH]c(=O)c2ccccc12)OCC(=O)c1ccc2c(c1)OCCO2 was read as Avidin bead fluor inactive, RGS4-Gao reg inactive, RGS8-Gao inactive, RGS16-Gao HTS inactive, RGS7-Gao reg inactive and GSH fluor inactive.
CCc1nc(SCc2cccnc2)[nH]c(=O)c1C was read as Avidin bead fluor inactive, RGS4-Gao reg inactive, RGS8-Gao inactive, RGS16-Gao HTS 308.6[activator], RGS7-Gao reg inactive, GSH fluor inactive, RGS4-Gao HTS 108.4, Biotin-avidin inactive, RGS8-Gao confirm inactive, RGS7-Gao single inactive, RGS16-Gao single inactive, RGS4-Gao confirm inactive and RGS19-Gao conf inactive.
For COc1ccccc1OCCOCCOc1c(C)cc(C)cc1Br the results were Avidin bead fluor inactive, RGS4-Gao reg inactive, RGS8-Gao inactive, RGS16-Gao HTS 226.9[activator], RGS7-Gao reg inactive, GSH fluor inactive, RGS4-Gao HTS 110.3, Biotin-avidin inactive, RGS8-Gao confirm inactive, RGS7-Gao single inactive, RGS16-Gao single inactive, RGS4-Gao confirm inactive and RGS19-Gao conf inactive.
NS(=O)(=O)c1cc(C(=O)OCC(=O)NC2CC2)ccc1Cl was read as Avidin bead fluor inactive, RGS4-Gao reg inactive, RGS8-Gao inactive, RGS16-Gao HTS inactive, RGS7-Gao reg inactive and GSH fluor inactive.
COc1cc(NC(=O)SC2=NCCS2)cc(OC)c1 was read as Avidin bead fluor inactive, RGS4-Gao reg 40.7, RGS8-Gao inactive, RGS16-Gao HTS inactive, RGS7-Gao reg inconclusive, Biotin-avidin inactive, RGS8-Gao confirm inactive, RGS7-Gao single inactive, RGS16-Gao single inactive, RGS4-Gao confirm inactive and RGS19-Gao conf inactive.
Screening Cc1ccccc1N=C(NOCc1ccc(Cl)cc1Cl)c1nonc1N returned GSH fluor inactive, Biotin-avidin inactive, RGS8-Gao confirm inactive, RGS7-Gao single inactive, RGS16-Gao single inactive, RGS4-Gao confirm inactive and RGS19-Gao conf inactive.
CCOC(=O)C(CSCC(=O)c1ccc(Br)cc1)NC(=O)OC(C)(C)C (stereo not drawn) was read as Avidin bead fluor inactive, RGS4-Gao reg inactive, RGS8-Gao inactive, RGS16-Gao HTS inactive, RGS7-Gao reg inactive and GSH fluor inactive.
`Brc1ccc(-c2cnco2)cc1` gave Avidin bead fluor inactive, RGS4-Gao reg inactive, RGS8-Gao inactive, RGS16-Gao HTS inactive, RGS7-Gao reg inactive and GSH fluor inactive.
`COC(=O)C(C)NC(=O)C(C)NC(=O)OCc1ccccc1` (stereo not drawn) gave GSH fluor inactive, Biotin-avidin inactive, RGS8-Gao confirm inactive, RGS7-Gao single inactive, RGS16-Gao single inactive, RGS4-Gao confirm inactive and RGS19-Gao conf inactive.
COc1ccc(NC(=O)c2ccc(COc3ccccc3Br)o2)cc1OC was read as Avidin bead fluor inactive, RGS4-Gao reg inactive, RGS8-Gao inactive, RGS16-Gao HTS inactive, RGS7-Gao reg inactive and GSH fluor inactive.
Screening Cc1ccc(-c2nn(-c3ccccc3)cc2/C=C2\SC(=S)N(CC(=O)O)C2=O)cc1 returned Avidin bead fluor inactive, RGS4-Gao reg inactive, RGS8-Gao inactive, RGS16-Gao HTS inactive and RGS7-Gao reg inconclusive.
Screening Cc1nc2ccc(NC(=O)N(C(C)C)C(C)C)cc2s1 returned Avidin bead fluor 82, RGS4-Gao reg inactive, RGS8-Gao inactive, RGS16-Gao HTS inactive, RGS7-Gao reg 169[activator], GSH fluor inactive, RGS4-Gao HTS 98, Biotin-avidin inactive, RGS8-Gao confirm inactive, RGS7-Gao single inactive, RGS16-Gao single inactive, RGS4-Gao confirm inactive and RGS19-Gao conf inactive.
`CCN(C(=O)c1cc2cccc(OC)c2oc1=O)C1CCCCC1` gave Avidin bead fluor 112, RGS4-Gao reg 187[activator], RGS8-Gao inactive, RGS16-Gao HTS 223[activator], RGS7-Gao reg 188[activator], GSH fluor inactive, Biotin-avidin inactive, RGS8-Gao confirm inactive, RGS7-Gao single inactive, RGS16-Gao single inactive, RGS4-Gao confirm inactive and RGS19-Gao conf inactive.
`O=C(N/N=C/c1cn(-c2ccccc2)nc1-c1cccnc1)c1cccnc1` gave Avidin bead fluor 62, RGS4-Gao reg inactive, RGS8-Gao inactive, RGS16-Gao HTS inactive, RGS7-Gao reg 174.1[activator], GSH fluor inactive, RGS4-Gao HTS 112.0, Biotin-avidin inactive, RGS8-Gao confirm inactive, RGS7-Gao single inactive, RGS16-Gao single inactive, RGS4-Gao confirm inactive and RGS19-Gao conf inactive.
Screening NC(=O)CSc1nnc(-c2ccco2)n1N returned GSH fluor inactive, Biotin-avidin inactive, RGS8-Gao confirm inactive, RGS7-Gao single inactive, RGS16-Gao single inactive, RGS4-Gao confirm inactive and RGS19-Gao conf inactive.
For O=C(CSc1nnc(Cc2ccccc2)o1)N1CCCc2ccccc21 the results were RGS4-Gao reg inactive, RGS8-Gao inactive, RGS7-Gao reg inactive, GSH fluor inactive, Biotin-avidin inactive, RGS8-Gao confirm inactive, RGS7-Gao single inactive, RGS16-Gao single inactive, RGS4-Gao confirm inactive and RGS19-Gao conf inactive.
